Assay results as given in the supplement of paper PMC7411054.
Where a name gives a salt, the structure may show the parent alone.

Columns and labels:
Experiment in all cases: phenotypically active (imaging signature differs from DMSO and reproducible) at any of 0.3-9 uM (binary (1 = active, 0 = inactive)); higher = active
Conditions in all cases: treatment time: 24 h
[1] = system: A549-ACTB-RAB5A
Outline: (§1)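 Each of fifteen gene-edited A549, HepG2 and WPMY1 reporter lines, marked with BFP for segmentation and GFP and RFP/FusionRed, was treated in four wells at 0.3, 1, 3 or 9 µM for 24 h prior to live imaging. Normalisation of per-well live-cell features used solvent control wells. Deviation needed ≥3 of 4 wells beyond the 95th percentile of control Euclidean distances, and reproducibility needed a median replicate Pearson correlation above the 95th percentile of non-replicates. Both were required for phenotypic activity.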

[2] = system: A549-CANX-COX4
Outline: as §1

[3] = system: A549-GM130-SQSTM1
Outline: as §1

[4] = system: A549-TP53BP1-CLTA
Outline: as §1

[5] = system: A549-TUBA1B-RELA
Outline: as §1

[6] = system: HepG2-ACTB-RAB5A
Outline: as §1

[7] = system: HepG2-CANX-COX4
Outline: as §1

[8] = system: HepG2-GM130-SQSTM1
Outline: as §1

[9] = system: HepG2-TP53BP1-CLTA
Outline: as §1

[10] = system: HepG2-TUBA1B-RELA
Outline: as §1

[11] = system: WPMY1-ACTB-RAB5A
Outline: as §1

[12] = system: WPMY1-CANX-COX4
Outline: as §1

[13] = system: WPMY1-GM130-SQSTM1
Outline: as §1

[14] = system: WPMY1-TP53BP1-CLTA
Outline: as §1

[15] = system: WPMY1-TUBA1B-RELA
Outline: as §1

Measured: phenotypically active

O=C(NCc1ccccn1)Nc1nnc(-c2ccco2)o1
inactive: [1] 0 | [2] 0 | [3] 0 | [4] 0 | [5] 0 | [6] 0 | [7] 0 | [8] 0 | [9] 0 | [10] 0 | [11] 0 | [12] 0 | [13] 0 | [14] 0 | [15] 0

CC(=O)c1ccc(S(=O)(=O)NC(=O)NC2CCCCC2)cc1 [acetohexamide]
inactive: [1] 0 | [2] 0 | [3] 0 | [4] 0 | [5] 0 | [6] 0 | [7] 0 | [8] 0 | [9] 0 | [10] 0 | [11] 0 | [12] 0 | [13] 0 | [14] 0 | [15] 0

Cc1ccc(-c2csc3ncnc(SCCC(=O)O)c23)cc1
inactive: [1] 0 | [2] 0 | [3] 0 | [4] 0 | [5] 0 | [6] 0 | [7] 0 | [8] 0 | [9] 0 | [10] 0 | [11] 0 | [12] 0 | [13] 0 | [14] 0 | [15] 0

COc1c(O[C@@H]2O[C@H](CO)[C@@H](O)[C@H](O)[C@H]2O)cc2c(c1OC)-c1ccc(SC)c(=O)cc1[C@@H](NC(C)=O)CC2 [Thiocolchicoside]
inactive: [1] 0 | [2] 0 | [3] 0 | [4] 0 | [5] 0 | [6] 0 | [7] 0 | [8] 0 | [9] 0 | [10] 0 | [11] 0 | [12] 0 | [13] 0 | [14] 0 | [15] 0

O=C(O)c1ccc(N2N=C(Cc3ccccc3)/C(=C/c3ccc(-c4ccccc4F)o3)C2=O)cc1
inactive: [1] 0 | [2] 0 | [3] 0 | [4] 0 | [5] 0 | [6] 0 | [7] 0 | [8] 0 | [9] 0 | [10] 0 | [11] 0 | [12] 0 | [13] 0 | [14] 0 | [15] 0

O=C1N(c2ccccc2)c2ccccc2C1(Cc1ccncc1)Cc1ccncc1 [linopirdine]
inactive: [1] 0 | [2] 0 | [3] 0 | [4] 0 | [5] 0 | [6] 0 | [7] 0 | [8] 0 | [9] 0 | [10] 0 | [11] 0 | [12] 0 | [13] 0 | [14] 0 | [15] 0

N[C@@H](Cc1ccc(O)c(O)c1)C(=O)O [levodopa]
inactive: [1] 0 | [2] 0 | [3] 0 | [4] 0 | [5] 0 | [6] 0 | [7] 0 | [8] 0 | [9] 0 | [10] 0 | [11] 0 | [12] 0 | [13] 0 | [14] 0 | [15] 0

Nc1c2c(nc3ccccc13)CCCC2 [tacrine]
inactive: [1] 0 | [2] 0 | [3] 0 | [4] 0 | [5] 0 | [6] 0 | [7] 0 | [8] 0 | [9] 0 | [10] 0 | [11] 0 | [12] 0 | [13] 0 | [14] 0 | [15] 0

Cn1cnc2c(NCc3ccccc3)nc(NCCO)nc21 [Olomoucine]
inactive: [1] 0 | [2] 0 | [3] 0 | [4] 0 | [5] 0 | [6] 0 | [7] 0 | [8] 0 | [9] 0 | [10] 0 | [11] 0 | [12] 0 | [13] 0 | [14] 0 | [15] 0

CC(=O)N1CCN(C)CC1 [1-Acetyl-4-methylpiperazine hydrochloride]
inactive: [1] 0 | [2] 0 | [3] 0 | [4] 0 | [5] 0 | [6] 0 | [7] 0 | [8] 0 | [9] 0 | [10] 0 | [11] 0 | [12] 0 | [13] 0 | [14] 0 | [15] 0

OC[C@H]1NC[C@H](O)[C@@H](O)[C@@H]1O [1-Deoxynojirimycin]
inactive: [1] 0 | [2] 0 | [3] 0 | [4] 0 | [5] 0 | [6] 0 | [7] 0 | [8] 0 | [9] 0 | [10] 0 | [11] 0 | [12] 0 | [13] 0 | [14] 0 | [15] 0
